Compounds without any hit were thinned out: in the full panel of roughly 83,000, 20% have a hit.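 How to read the values: 0–100, growth inhibition (40 = 60% inhibited); 0, no net growth; -100 to 0, cell death (-40 = 40% of starting cells died; -100 = all dead).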 Values without a mark were called inactive. Active and inactive are the calls of the source. How the source made its calls: active means growth percent below 10; inactive means the rest.
tested on: HL-60(TB) leukemia; assay: NCI-60 one-dose screen, 48 h (100 = growth as untreated, 0 = no growth, -100 = all killed); conditions: 10 µM unless noted

| SMILES | growth |
| --- | --- |
| Cc1ccc(-c2csc(NC(=O)c3ccccc3CN3C(=O)c4ccccc4C3=O)n2)cc1 | 95.3% |
| O=C(NCCN1CCOCC1)c1cncnc1Nc1ccc2c(ccn2Cc2ccccn2)c1 | 99.7% |
| CCCCCCCCCCCC(c1ccccc1)N(C)C (stereo not given) | 104% |
| O=[N+]([O-])c1cccc(N=Cc2ccc3c(c2)OCO3)c1 | 98.5% |
| C=C(C)Cn1c(SCC(=O)c2cccs2)nc2sc3c(c2c1=O)CCCC3 | 63.2% |
| COC(=O)/C=C1/CCC2C3CCC4=CC(=O)C(Br)CC4(C)C3C(=O)CC12C (stereo not given) | 75.1% |
| CCOC(=O)C/C(=C\c1ccccc1)C(C)=O | 98.5% |
| COc1ccc(C2C=C(c3ccc(Cl)c(Cl)c3)N=C3SC(C)=CN32)cc1 (stereo not given) | 83.3% |
| COc1cc(/C=C/C(=O)Nc2cccnc2Nc2ccc(F)cc2)cc(OC)c1OC | 107% |
| COc1cccc(/C=C2\Oc3cc(OCCCN4CCCC4)ccc3C2=O)c1 | 81% |
| O=C(CNc1nnc(-c2ccc(Cl)cc2)o1)Nc1ccc(-c2nc3ccccc3s2)cc1 | 93.7% |
| CC1NC(=O)NC1CCCCCC(=O)O (stereo not given) | 107% |
| N#Cc1c(-c2cccc(F)c2)cc(-c2ccc(Br)s2)[nH]c1=O | 67% |
| O=C(Nc1cccc(-n2cc(-c3ccncc3)c(-c3ccc(O)c(Cl)c3)n2)c1)c1ccc(Cl)c(Cl)c1 | 33.9% |
| O=C1C(Cl)=C(Nc2ccc(S(=O)(=O)N3CCOCC3)cc2)C(=O)c2ccccc21 | -17.7% (active) |
